The source made the active and inactive calls. Where a call stands in place of a potency, no number is given. The call rests on the fitted dose curve; in most records, active means well fitted cell-killing curve with a large enough effect in the repeat runs; inconclusive means weak or mixed curves, or effect the other way; inactive means flat fitted curve, though single readings scatter.
Potency means the concentration at half of the fitted maximal effect.

A short description of this assay: qHTS assay to identify small molecule HDAC inhibitors - cell viability counter screen (AID 1259365). Further: nearly all actives have a fitted effect of over 50% in size. As to conditions: HCT-116 viability, CellTiter-Glo ATP luminescence, 2 h; series mostly up to 92.4 µM. In a few lines:
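Measured quantity is CellTiter-Glo luminescence from wild-type HCT-116 cells after compound incubation of 2hr at 37C, 5% CO2; reagent developed 30min at room temperature.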
On the technique in general: Quantitative high-throughput screening tests each substance at several concentrations.
For `O=C(OCC(COC(=O)c1ccccc1)(COC(=O)c1ccccc1)COC(=O)c1ccccc1)c1ccccc1`, the Potency entry was “inactive”.

As for `Cc1cc(N)c(S(=O)(=O)O)cc1Cl`, the Potency entry is “inactive”.

Regarding `CCN(CC)CCNC(=O)c1c(C)[nH]c(/C=C2\C(=O)Nc3ccc(F)cc32)c1C`, the Potency entry is “inactive”. For `CC(C)(C)c1ccc(C(=O)CCCN2CCC(OC(c3ccccc3)c3ccccc3)CC2)cc1`, the Potency entry is “inactive”. The entry for `O=c1cc(-c2ccc(O)cc2)oc2cc(O)cc(O)c12` is “inactive”; for `CO[Si](CCCNc1ccccc1)(OC)OC` it is “inactive”; for `C=C(C)C(=O)OCC(O)COc1ccc(C(C)(C)c2ccc(OCC(O)COC(=O)C(=C)C)cc2)cc1` (stereo unspecified) it is “inactive”. `CCCCCCCCCCCC[N+](C)(C)CCCCCCCCCCCC`: the Potency is 54.5 µM (active). With `CCCCCCCC(=O)[O-].CCCCCCCC(=O)[O-].[Zn+2]` the entry was “inactive”; with `C/C=C(\C)C(=O)OCc1ccccc1`, “inactive”. Turning to `CCN(C(=O)c1cc(C)cc(OC[C@H](C)Nc2ccncc2)c1)C(C)C`, the Potency result is “inactive”. Consider `O=C(O)c1c(Cl)cccc1Cl`, for which the Potency result was “inactive”. Take `CC(C)(C)c1ccc(C(=O)O)cc1`: the Potency result is “inactive”. On to `Cc1cccc(N(C)C(=S)Oc2ccc3c(c2)C2CCC3C2)c1` (stereo unspecified), for which the Potency entry was “inactive”. With `CCN(C(=O)N(CC)c1ccccc1)c1ccccc1` the entry was “inactive”; with `O=C(Nc1cccc(Cl)c1)OCC#CCCl`, “inactive”. For `CN(C)[C@@H]1C(=O)C(C(N)=O)=C(O)[C@@]2(O)C(=O)C3=C(O)c4c(O)cccc4C[C@H]3C[C@@H]12`, the Potency entry is “inactive”. For the molecule `Oc1cccc2cc3cccc(O)c3c(O)c12`, the Potency result is “inactive”. As to `Oc1ccc2cc(SSc3ccc4cc(O)ccc4c3)ccc2c1`, the Potency entry was “inactive”. Turning to `CCCCCOC(=O)CCCC`, the Potency entry is “inactive”. With `C1CCCC1` the entry was “inactive”; with `CCCC/C=C/CCCCO`, “inactive”. In the case of `CCCCCCCC/C=C\CCCCCCCCOCCO`, the Potency result was “inactive”. As for `Nc1c(Cl)cc(Cl)cc1Cl`, the Potency result is “inactive”. The entry for `C/C=C1/C(=O)C[C@H]2[C@@H]3CCC4=CC(=O)CC[C@]4(C)[C@H]3CC[C@]12C` is “inactive”; for `Nc1ccc2cc(S(=O)(=O)O)cc(O)c2c1N=Nc1ccccc1C(F)(F)F` it is “inactive”. As to `COc1cccc(N)c1`, the Potency result is “inactive”. For `OCCCCCCCCCCCCBr`, the Potency result is “inactive”. With `[Cl][Au]([Cl])[Cl]`, the Potency result was “inactive”. The entry for `COc1cc(-c2ccc(N=C=O)c(OC)c2)ccc1N=C=O` is “inactive”; for `C[n+]1ccn(Cc2ccccc2)c1` it is “inactive”; for `CSc1cnc(C)cn1` it is “inactive”.

Take `Clc1ccccc1C(c1ccccc1)(c1ccccc1)n1ccnc1`: the Potency entry was “inactive”. `CC(C)CCCCCCCCCCCCCCC(=O)O`: the Potency entry is “inactive”. On to `CCC(Cl)C(Cl)C(Cl)CC(Cl)C(Cl)C(C)Cl` (stereo unspecified), for which the Potency result was “inactive”. For the molecule `O=C1c2ccccc2Cc2ccccc21`, the Potency entry is “inactive”.

The values above are taken from PubChem BioAssay (Tox21).
